An excerpt weighted towards active compounds, which were near 3.5% of everything screened.
GPR151 activ = activators of human GPR151; Q8TDV0; activation, % at 11.2 µM; hit rate 1% among 650,000; PathHunter beta-arrestin GPR151 cells, luminescence; AID 1508602; in the data active = activation above about 4.9%;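 note: 0% = median of compound wells and 100% = cells with positive control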
Target sequence (Q8TDV0 whole entry, looked up): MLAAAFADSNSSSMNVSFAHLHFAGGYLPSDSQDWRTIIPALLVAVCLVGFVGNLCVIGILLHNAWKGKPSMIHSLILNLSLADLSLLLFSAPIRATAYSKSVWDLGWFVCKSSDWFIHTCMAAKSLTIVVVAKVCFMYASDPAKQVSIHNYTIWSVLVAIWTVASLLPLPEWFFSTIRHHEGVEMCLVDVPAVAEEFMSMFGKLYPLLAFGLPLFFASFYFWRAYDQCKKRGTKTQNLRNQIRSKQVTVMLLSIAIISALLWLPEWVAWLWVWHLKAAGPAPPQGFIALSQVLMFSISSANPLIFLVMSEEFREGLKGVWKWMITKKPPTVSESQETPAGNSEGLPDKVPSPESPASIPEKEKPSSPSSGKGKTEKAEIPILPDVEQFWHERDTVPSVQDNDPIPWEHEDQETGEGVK
MITF primary = blocks human microphthalmia-associated transcription factor; inhibition, % at 2.6 µM; hit rate 0.91% among 650,000; AID 1259374; O75030; AlphaScreen MITF homodimerization, bead proximity signal; in the data active = inhibition above about 50%;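 note: 0% = vehicle wells with protein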
FBW7 activator = activators of human E3 ligase FBW7. normalized activity (activation), % at 26.1 µM. AlphaScreen FBW7–phospho-cyclin E peptide binding, activator screen. AID 1259310. Q969H0. hit rate 0.13% among 650,000; in the data active = normalized activity above about 1.9%;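 note: purified mutant Fbw7 with reduced substrate affinity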
TEAD-YAP block = TEAD-YAP interaction inhibition; inhibition, % at 9.12 µM; hit rate 1.4% among 640,000; HEK-TIYL cells, TEAD-Gal4/YAP UAS-luciferase luminescence; in the data active = inhibition above about 32%;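 note: 0% = median of test compound wells and 100% = reference inhibitor wells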
GPR151 conf act = confirmation of human GPR151 activators; AID 1508609; activation, % at 11.2 µM; GPR151 PathHunter beta-arrestin cells, luminescence, 90 min; % of EA-reagent control over plate median; shares compounds with GPR151 activ; 6,700 tested, under 10 active;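 active = mean percent activation across replicates above the confirmation screen cutoff of 4.91%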
GPR119 ag = GPR119 activation, counter-screen for GPR151 activators | GPR119 PathHunter beta-arrestin cells, luminescence, 90 min; 0 = compound-well median, 100 = enzyme-acceptor control | hit rate 0.3% among 6,700 | activation, % at 11.2 µM | shares compounds with GPR151 activ;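 active = mean percent activation in the counterscreen above 29.09%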;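 note: counterscreen on off-target GPR119 to flag nonselective hits from the GPR151 activator screen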
Active calls of the source: *; · = no result given; ! = not confirmed by another sample.

SMILES | GPR151 activ | MITF primary | FBW7 activator | TEAD-YAP block | GPR151 conf act | GPR119 ag
O=C(COc1ccccc1[N+](=O)[O-])Nc1ccccc1Cl | 0 | 18 | 0 | -49 | · | ·
Cn1c(Nc2nc3ncnc(NCCOc4ccccc4)c3[nH]2)nc2ccccc21 | 4.9* | 20 | 0 | 6 | -1 | -10
COCCCn1c(-c2ccc(F)cc2)nc2c(c(=O)c3ccccc3n2C)c1=O | 5.9* | 16 | 1 | 0 | 0 | -5
O=C(c1cc(Cl)ccc1[N+](=O)[O-])N1CCN(c2ncccn2)CC1 | 8.3* | 10 | 0 | 3 | 1 | -4
O=C(Nc1cccc2ccccc12)N1CCN(c2ccc(F)cc2)CC1 | 11* | -9 | 0 | -1 | 0 | -5
COc1ccc(/C=C2\SC(=N)N(c3nccs3)C2=O)cc1OC | 5.7* | -4 | 0 | 1 | 0 | -3
CC(=O)Nc1cc(-c2cccc(Br)c2)nn1-c1ccccc1 | 5.3* | 6 | 0 | 6 | -1 | -4
Cc1nn(C(=O)c2ccc(Br)cc2)c(C)c1Sc1ccc(Cl)cc1 | -1 | 14 | 0 | -1 | · | ·
Cc1cccc(NC(=O)NNP2(=O)C=C(c3ccccc3)OC(c3ccccc3)=C2)c1 | 0 | 3 | 0 | 9 | · | ·
CCOCCCNC(=O)C1CCCN(S(=O)(=O)N(C)C2CCCCC2)C1 (configuration not stated) | 0 | -14 | 0 | -4 | · | ·
CCNc1nc(NC(C)(C)C)nc(Oc2ccc(=O)[nH]n2)n1 | 5.1* | -7 | 0 | 9 | 0 | -4
O=[N+]([O-])c1ccccc1S(=O)(=O)NCc1ccco1 | 7.1* | 14 | 0 | -23 | 0 | 13
CCOc1ccc(C(=O)N2CCc3cc(OC)c(OC)cc3C2COc2ccc(C(=O)OC)cc2)cc1OCC (configuration not stated) | 20* | 3 | 0 | -7 | 0 | 0
Cc1ccccc1Nc1nc(N)nc(COc2ccc([N+](=O)[O-])cc2Cl)n1 | 5.7* | 6 | 0 | -7 | 0 | 3
O=S(=O)(NCC1CCCO1)c1ccc(Br)cc1 (configuration not stated) | -1 | 14 | 0 | 1 | · | ·
O=C(NCc1nc2ccccc2[nH]1)c1cccc(-c2ccccc2)n1 | 7.1* | -3 | 0 | 8 | 1 | -3
COc1cc(OC)nc(CSCCNC(=O)C(c2ccccc2)c2ccccc2)n1 | 0 | 2 | 0 | -10 | · | ·
CC(=O)c1ccc(NC(=O)Cn2ncc3c2-c2ccccc2OC3)cc1 | 1 | -1 | 0 | 1 | · | ·
CCC(C)CC(=O)Nc1nc2c(s1)C(=O)CC(C(=O)N(C)C(C)C)C2 (configuration not stated) | 7.1* | -1 | 0 | -7 | 0 | 1
O=C(CN1CCCC(O)C1)N1c2ccccc2Sc2ccc(C(F)(F)F)cc21 (configuration not stated) | 9.5* | 23 | 0 | 2 | 0 | -4
Nc1nc(NCCO)cc(Nc2ccncn2)n1 | 1 | 4 | 0 | -9 | · | ·
Cc1cccc(C(=O)Nc2ccc(N3CCN(C(=O)C(C)C)CC3)cc2)c1 | 0 | -10 | 0 | -5 | · | ·
O=C1NC(=O)N(CCC2=CCCCC2)C1=O | 10* | -7 | 0 | -1 | 0 | -4
c1coc(CNc2nc3ccccc3n2CCN2CCOCC2)c1 | 9.8* | -11 | 0 | -19 | 0 | 19
CCOc1cc(C=O)ccc1OS(=O)(=O)c1ccc(OC)cc1 | -1 | -15 | 1 | 4 | · | ·
SMILES | GPR151 activ | MITF primary | FBW7 activator | TEAD-YAP block | GPR151 conf act | GPR119 ag
O=C(O)c1cccc(N/N=C/c2ccncc2)c1 | -5 | 6 | 0 | -31 | · | ·
Nc1nc(NCc2ccccc2)cc(-c2csc3ccccc23)n1 | 0 | 8 | 0 | 2 | · | ·
COC(=O)c1ccc(C(=O)Nc2nc(-c3ccccc3)c(C(=O)c3ccccc3)s2)cc1 | 1 | -2 | 0 | -6 | · | ·
COc1ccc(C(=O)Nc2cc3nn(-c4ccc(Cl)cc4)nc3cc2C)cc1[N+](=O)[O-] | 0 | -8 | 0 | -6 | · | ·
COc1cccc(/C=N/NC(=O)C(C)Nc2ccc(C)cc2)c1O (configuration not stated) | 12* | 9 | 0 | 17 | 1 | 1
O=C(CSc1nnc(-c2ccco2)o1)Nc1ccc2[nH]c(=O)[nH]c2c1 | 1 | 4 | 0 | 4 | · | ·
COc1ccccc1-n1nc(C(=O)NCCCN2CCCCCC2)c2ccccc2c1=O | -1 | 7 | 0 | 11 | · | ·
Cc1cc(C)c(C)c(COc2cc3oc(=O)c4c(c3cc2Cl)CCC4)c1C | -1 | 11 | 0 | 3 | · | ·
COc1ccc(N2C(C(C)=O)=NN(c3ccc(Cl)cc3)C2c2ccc(OCc3c(Cl)cccc3Cl)c(OC)c2)cc1 (configuration not stated) | 0 | 7 | 0 | -1 | · | ·
NC(=O)c1ccc(-n2c(CCC(=O)O)ccc2-c2ccccc2)cc1 | 3 | 7 | 0 | -1 | · | ·
N#CC1=C(SCC(=O)Nc2ccccc2Cl)NC(=O)CC1c1ccc(F)cc1 (configuration not stated) | 0 | 3 | 0 | 6 | · | ·
O=C(CN(c1ccc(F)cc1)S(=O)(=O)c1ccccc1)Nc1ccc(S(=O)(=O)N2CCOCC2)cc1 | 0 | 0 | 0 | 10 | · | ·
Cc1cccc(C(=O)Nc2ncc(S(=O)(=O)c3ccc([N+](=O)[O-])cc3)s2)c1 | 4.9* | -4 | 0 | -6 | 0 | 8
C=CCOC(=O)c1[nH]c2c(c1C)C(=O)CC(c1ccc(OC)cc1)C2 (configuration not stated) | 1 | 1 | 0 | -35 | · | ·
O=C(O)c1ccc(CNCc2ccc(Cl)cc2Cl)cc1 | 8.9* | 19 | 1 | 15 | -1 | -15
CCc1ccccc1NC(=O)CCCC(=O)OCC(=O)c1ccc([N+](=O)[O-])cc1 | 5.5* | 7 | 0 | -5 | 1 | -6
Cc1nc(N2CCN(C)CC2)c2c(C)c(C(=O)N3CCC(Cc4ccccc4)CC3)sc2n1 | 7.1* | 11 | 0 | 3 | -1 | -9
CCOc1ccc(-c2cc(=O)c3cc(NC(=O)c4ccccc4Br)ccc3o2)cc1 | 5.1* | -2 | 0 | -39 | -1 | -11
COc1ccccc1NC(=O)CSc1nc2ccsc2c(=O)n1-c1ccc(Cl)cc1 | 5.6* | -4 | 0 | 0 | 1 | 10
CN(C)CCNC(=S)Nc1ccc(C(=O)O)cc1 | 10* | -3 | 0 | 0 | 0 | -4
CC(C)CCNC(=O)c1cc2c(s1)CS(=O)(=O)C2 | 6.5* | 11 | 0 | 1 | 0 | 10
CC(NC(=O)Nc1ccc(S(N)(=O)=O)cc1)(C(F)(F)F)C(F)(F)F | 4.9* | 22 | 0 | -2 | 0 | -5
O=C(c1ccc(OCc2ccc3ccccc3n2)cc1)N1CCN(c2ccccn2)CC1 | 0 | 15 | 0 | -29 | · | ·
CCc1ccccc1N(CC(=O)Nc1ccc(F)c(F)c1)S(C)(=O)=O | 6.7* | 1 | 0 | -11 | 0 | -9
CCOc1ccc2nc(SCC(=O)N3c4ccc(C)cc4-c4c(ssc4=S)C3(C)C)sc2c1 | 0 | 16 | 0 | -11 | · | ·
